Screening data as filed in PubChem BioAssay.
HDAC3 inh – blocks human histone deacetylase 3. O15379. recombinant HDAC3, fluorogenic peptide/trypsin coupled, fluorescence. inhibition, % at 8.3 µM. 320,000 compounds, 0.15% hits. AID 2718; in the data active = inhibition above about 26%, passing the limit was not always enough; inconclusive = no clear call, values can overlap the other calls
Target sequence (O15379 whole entry, looked up): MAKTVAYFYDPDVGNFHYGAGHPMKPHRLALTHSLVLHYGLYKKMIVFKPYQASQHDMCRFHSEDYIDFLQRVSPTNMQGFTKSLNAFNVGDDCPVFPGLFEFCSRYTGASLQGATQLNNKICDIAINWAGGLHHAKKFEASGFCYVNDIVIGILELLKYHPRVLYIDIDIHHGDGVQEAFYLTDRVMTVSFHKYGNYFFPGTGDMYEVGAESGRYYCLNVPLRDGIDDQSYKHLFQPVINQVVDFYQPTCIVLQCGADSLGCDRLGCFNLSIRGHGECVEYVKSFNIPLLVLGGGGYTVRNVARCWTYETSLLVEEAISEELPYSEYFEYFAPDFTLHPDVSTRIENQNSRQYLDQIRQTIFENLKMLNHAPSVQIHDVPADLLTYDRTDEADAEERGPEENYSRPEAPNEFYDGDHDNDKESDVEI
LANA DNA inh – KSHV C-LANA DNA binding inhibition. MBP-C-LANA/FAM-LBS DNA binding, fluorescence polarization. 340,000 compounds, 0.078% hits. inhibition, % at 9 µM. AID 504423;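 active = highest replicate inhibition at or above 60% at 9 µM, even if other replicates fall short; inactive = all replicates below 60% inhibition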;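 note: 0% = neutral control wells and 100% = 4 µM acridine orange control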
NSD2 inh – inhibitors of human histone methyltransferase NSD2; inhibition, % at 12.5 µM; 310,000 compounds, 0.54% hits; O96028; NSD2 peptide methylation, AlphaScreen, 120 min; in the data active = inhibition above about 50%
Glyco luc inh – N-linked glycosylation inhibition | D54 ERlucT glycosylation luciferase reporter, 24 h; percent of 100 nM tunicamycin response | reporter increase, % at 12.5 µM | 360,000 compounds, 0.23% hits | AID 588692;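 active = mean luciferase reporter signal, scaled so untreated is 0 and the glycosylation-blocking control 100, at or above a set limit in every replicate; inconclusive = mean reaches the limit but not every replicate does; inactive = mean below the limit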;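 note: luciferase carries N-glycosylation sites so blocking glycosylation raises the light; 0% = median of neutral control wells and 100% = median of 100 nM tunicamycin wells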
CASP6 VEID inh – caspase-6 (human) enzyme inhibition; purified caspase-6, Z-VEID-R110 cleavage fluorescence; inhibition, % at 12.5 µM; 350,000 compounds, 0.53% hits;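 active = mean inhibition across replicates at least about 35%, with every replicate also reaching that limit, limit read from the data; inconclusive = only one of the two criteria met; inactive = neither criterion met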;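 note: 0% = median of neutral control wells and 100% = no fluorescence left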
Target sequence (P55212 24-179 limits assumed): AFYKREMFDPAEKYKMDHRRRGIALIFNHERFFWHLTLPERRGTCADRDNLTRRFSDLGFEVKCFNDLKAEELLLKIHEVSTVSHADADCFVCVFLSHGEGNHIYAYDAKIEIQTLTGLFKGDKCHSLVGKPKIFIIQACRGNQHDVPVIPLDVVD
Target sequence (P55212 194-293 limits assumed): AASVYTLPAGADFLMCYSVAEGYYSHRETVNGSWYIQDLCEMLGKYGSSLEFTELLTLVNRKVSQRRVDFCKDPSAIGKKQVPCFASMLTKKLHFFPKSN
Keap1 Nrf2 FP – inhibitors of human Keap1-Nrf2 protein-protein interaction | AID 504523 | 340,000 compounds, 0.15% hits | Q14145 | Keap1 Kelch-Nrf2 peptide fluorescence polarization, 1536-well | inhibition, % at 9.4 µM; in the data active = inhibition above about 12%; inconclusive = no clear call, values can overlap the other calls; inactive = below about 7.3%;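 note: human Keap1 Kelch domain with fluorescein labeled Nrf2 9mer peptide probe; 0% = neutral control wells and 100% = peptide positive control; higher means more block of Keap1 binding to Nrf2 peptide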
* marks the source's active call; other numbers are inactive results; ? = inconclusive; . = no result shown. Only some compounds are listed: those with a hit (about 1.1% of all), similar ones and a draw of the others.

SMILES	HDAC3 inh	LANA DNA inh	NSD2 inh	Glyco luc inh	CASP6 VEID inh	Keap1 Nrf2 FP
CCOc1ccc(C=NNc2ccc(S(=O)(=O)Nc3ccccc3C(=O)O)cc2[N+](=O)[O-])cc1	6.5	0.5	-0.8	-3.0	23.0	0.8
CC(C)NC(=O)Nc1ccc2c(c1)CC(=O)N([C@H](C)CO)C[C@H](C)[C@@H](CN(C)Cc1ccccc1)O2	.	.	.	.	-2.6	.
Cn1ccnc1C(O)c1ccccc1 (stereo unspecified)	0.7	0.5	-0.2	0.5	-5.7	-0.5
COc1cc(C(=O)NC2CCN(C)CC2)ccc1Nc1ncc2c(n1)N(C1CCCCC1)CCC(=O)N2C	.	-8.2	.	51.7*	-16.0	-2.4
CCc1ccccc1NC(=O)CSc1ccsc1[N+](=O)[O-]	3.1	-0.2	0.0	3.1	.	-0.1
COc1ccccc1CNC(=O)C1CCN(S(=O)(=O)c2ccc3nc4c(c(C(=O)O)c3c2)CCCC4)CC1	0.8	0.2	-2.0	2.0	49.9*	1.6
CN(C)C(CNC(=O)c1ccc(C2SCCS2)cc1)c1ccccc1 (stereo unspecified)	54.2*	-1.6	10.8	8.4	-4.5	-3.7
O=C(N[C@H]1CC[C@@H](CCNS(=O)(=O)c2ccc(F)cc2)O[C@H]1CO)C1CC1	.	.	.	.	-1.6	.
NNS(=O)(=O)c1ccc2c(c1)Cc1cc(S(=O)(=O)NN)ccc1-2	6.0	-1.5	-2.0	-0.1	48.3*	4.4
CCN(CC)S(=O)(=O)c1cccc(C(=O)N/N=C/c2ccc([N+](=O)[O-])o2)c1	3.6	-1.1	-0.5	51.5*	6.8	1.2
O=C(Nc1ccc(F)cc1)N[C@@H]1CC[C@H](CC(=O)N2CCOCC2)O[C@H]1CO	.	.	.	.	-1.0	.
C[C@H](CO)N1C[C@H](C)[C@@H](CN(C)C(=O)C2CC2)Oc2ncc(C#CCc3ccccc3)cc2C1=O	.	.	.	.	0.2	.
S=C(c1ccc(-c2ccc(Br)cc2)o1)N1CCCCC1	2.4	-2.9	2.3	-4.0	54.1*	-5.4
CC(Oc1ccccc1)C(=O)Nc1cccc(NC(=O)c2ccco2)c1 (stereo unspecified)	8.2	-1.3	7.4	0.1	38.8*	3.0
O=C(N/N=C\c1ccc([N+](=O)[O-])o1)c1cncc(Br)c1	-2.1	44.1	-0.2	22.7	39.0*	2.7
CCCCCCCCCCCCCCCC[N+](C)(C)CCN(Cc1ccc(OC)cc1)c1ncccn1	62.7*	-5.7	.	-15.4	.	4.9
CCCCNC(=O)C1C(c2ccc(C(F)(F)F)cc2)=Nc2ccccc2N1C(C)=O (stereo unspecified)	.	.	-0.9	.	1.9	.
COc1ccc(OC)c2cc3ccccc3cc12	.	38.6	2.1	3.9	14.7	24.6*
O=C(COC(=O)c1ccc([N+](=O)[O-])s1)NC(=O)NCc1ccccc1	5.8	0.6	2.5	2.6	43.7*	0.3
O=C(O)c1ccc2c3c(cccc13)C(=O)N(c1ccccc1)C2=O	6.8	5.3	31.1	1.7	50.3*	-1.3
CCC(=O)N(C)C[C@@H]1Oc2cc(C#CC(C)C)ccc2S(=O)(=O)N([C@@H](C)CO)C[C@H]1C	.	.	.	.	-4.8	.
COc1cc(C(=O)OCC(=O)N2CCCC2=O)cc(OC)c1C	-0.3	6.7	7.2	-0.4	36.9*	7.0
O=C(NC[C@H]1CC[C@H]2[C@H](CN2S(=O)(=O)c2ccccc2[N+](=O)[O-])O1)Nc1ccccc1	.	.	.	.	5.4	.
O=C(COC(=O)c1ccc(S(=O)(=O)NCc2ccco2)cc1)Nc1ccc(Cl)cn1	1.9	4.8	1.1	1.0	46.1*	-5.8
CC#CCN1c2ccccc2[C@]23C[C@@H](C(=O)OC)N(C(=O)c4cc(C)oc4C)C2=NC(C(=O)OC)=C(C(=O)OC)[C@H]13	7.9	1.2	.	33.5*	-0.1	-8.4
SMILES	HDAC3 inh	LANA DNA inh	NSD2 inh	Glyco luc inh	CASP6 VEID inh	Keap1 Nrf2 FP
C[C@H]1CN([C@@H](C)CO)C(=O)c2cccc(NS(=O)(=O)c3cccs3)c2O[C@H]1CN(C)C	.	.	.	.	-1.5	.
Cc1noc(C)c1NC(=O)N(C)C[C@H]1Oc2ncc(C#CC3CCCC3)cc2C(=O)N([C@H](C)CO)C[C@H]1C	.	.	.	.	-2.8	.
Oc1ccc(/C=N/NC(=S)Nc2cccnc2)c(O)c1	12.2	3.7	-6.8	-7.1	.	2.8
C[C@@H]1CN([C@@H](C)CO)C(=O)Cc2cc(NS(=O)(=O)c3ccccc3)ccc2O[C@@H]1CN(C)Cc1ccccc1	.	.	.	.	-1.3	.
CCN(CC)CCCNC(=O)c1cc2nc3c(c(C(F)(F)F)n2n1)CCc1ccccc1-3	-0.8	1.6	13.3	-4.9	0.6	-2.4
COc1ccc(O)c(C(c2c(C)[nH][nH]c2=O)c2c(C)[nH][nH]c2=O)c1	4.6	-1.6	.	14.7	72.0*	-11.4
Cc1ccc(S(=O)(=O)N(Cc2ccccc2)Cc2ccco2)cc1	5.6	0.2	-2.0	-5.7	.	3.0
O=C(CCN1C(=O)NC2(CCCC2)C1=O)Nc1cccc(S(=O)(=O)N2CCOCC2)c1	-1.3	-0.4	-0.6	0.0	42.2*	-0.5
C[C@@H]1CN([C@H](C)CO)C(=O)c2ccccc2-c2ccccc2CO[C@@H]1CN(C)Cc1ccc(O)cc1	.	.	.	.	-0.6	.
C[C@H](CO)N1C[C@H](C)[C@@H](CN(C)C(=O)Nc2cccc3ccccc23)OCCCC[C@H](C)Oc2ccc(NS(C)(=O)=O)cc2C1=O	.	.	.	.	-1.3	.
C[C@H](CO)N1C[C@H](C)[C@@H](CN(C)C(=O)Nc2ccccc2)Oc2c(NC(=O)c3ccc(-c4nccs4)cc3)cccc2C1=O	.	.	.	.	-6.1	.
COc1cccc(CN2CCc3[nH]c(=S)[nH]c(=O)c3C2)c1	.	-0.8	1.6	2.6	41.0*	-0.9
C[C@H](CO)N1C[C@H](C)[C@H](CN(C)Cc2ccc3c(c2)OCO3)Oc2ccc(N(C)C)cc2C1=O	.	.	.	.	0.4	.
COC1=C(Nc2ccc(OC)cc2)C(=O)C(OC)=C(Nc2ccc(OC)cc2)C1=O	.	0.2	1.0	2.4	2.7	-0.5
C=C(C)C(=O)OC1(C(F)(F)F)Oc2cc(C)ccc2NC1=O (stereo unspecified)	28.6*	1.2	5.4	10.8	.	-10.2
O=C(O)c1ccc(/C=C2/SC(=S)N(Cc3ccccc3)C2=O)cc1	1.6	-1.1	2.0	1.9	2.3	2.9
O=C(NCc1ccco1)c1ccc(Br)c(S(=O)(=O)N2CCCCC2)c1	2.4	-0.9	8.2	-4.1	71.8*	-4.8
O=C(O)c1ccccc1NS(=O)(=O)c1cccc(C(F)(F)F)c1	0.1	0.6	-2.2	2.1	.	7.3
Cc1ccc(NC2=C(N3CCOCC3)C(=O)c3ccccc3C2=O)cc1	3.5	0.8	100.5*	-12.3	.	-2.7
COc1cc(OC)c(C2CC(=O)N3CN(c4ccccc4)CSC3=C2C#N)cc1OC (stereo unspecified)	41.9*	1.5	0.0	0.8	.	-0.7
O=C(C1CCCCC1)N1CC2(C1)[C@@H](c1ccccc1)[C@@H](CO)N2Cc1ccccc1F	.	.	.	.	-0.4	.
